Test results as given in the supplement of paper PMC7156485.
± gives the standard deviation of the averaged measurements.

Experiments:
Details in all cases: concentration: 10 µM; 24 h
HCC1569 [1] = assay: cell number relative to DMSO (% of DMSO); higher = more cells (less growth inhibition / toxicity)
Method in brief: (§1)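 For HCC1569 and TDF cells, compounds at 10 µM were applied for 24 h at 37 °C in triplicate in 384-well plates. Cells were fixed in 3.7% formaldehyde, stained for H1.0 and with DAPI, and imaged at ×10 over six fields per well. The endpoint, H1.0 nuclear intensity or cell number, is shown as percent of the plate control using the median of replicates. Positional effects were smoothed for HCC1569 only.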

TDF [2] = assay: as above
Method in brief: as §1

TDF [3] = assay: H1.0 immunofluorescence intensity relative to DMSO (% of DMSO); higher = stronger H1.0 induction, active = 120 or more
Method in brief: as §1

HCC1569 [4] = assay: H1.0 immunofluorescence intensity relative to DMSO (% of DMSO); higher = stronger H1.0 induction, active = 140 or more
Method in brief: as §1
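Throughout, for H1.0 immunofluorescence intensity relative to DMSO: TDF is a line of transformed human dermal fibroblasts of mesenchymal origin.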
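Throughout, for cell number relative to DMSO: TDF denotes transformed human dermal fibroblasts of mesenchymal origin.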

| SMILES | cell number (HCC1569 [1]) | cell number (TDF [2]) | H1.0 immunofluorescence intensity (TDF [3]) | H1.0 immunofluorescence intensity (HCC1569 [4]) |
| --- | --- | --- | --- | --- |
| CSc1cccc(Nc2ncc3cc(-c4c(Cl)cccc4Cl)c(=O)n(C)c3n2)c1 | 37.3 | 6.26 | 145 (active) | 150 (active) |
| CC(CN1CCC(Cc2ccccc2)CC1)C(O)c1ccc(O)cc1.Cl (centres undefined) [Ro 25-6981 hydrochloride] | 105 | 101 | 86.4 (inactive) | 96.6 (inactive) |
| C[N+](C)(C)CCOC(N)=O.[Cl-] [Carbachol] | 105 | 120 | 100 (inactive) | 96.9 (inactive) |
| CCOC(=O)c1cnc2c(cnn2CC)c1NN=C(C)C.Cl [Etazolate hydrochloride] | 107 | 101 | 86.8 (inactive) | 99.5 (inactive) |
| Cl.NNc1nncc2ccccc12 [Hydralazine hydrochloride] | 101 | 107 | 93.2 (inactive) | 92 (inactive) |
| Cc1nc(C)c(C)nc1C [Tetramethylpyrazine] | 106 | 108 | 92.9 (inactive) | 94.2 (inactive) |
| OCC1NC(CO)C(O)C1O [(2R,5R)-Bis(hydroxymethyl)-(3R,4R)-dihydroxypyrrolidine] | 102 | 101 | 91.3 (inactive) | 84.7 (inactive) |
| C1CCN2CC3CC(CN4CCCCC34)C2C1.O.O.O.O.O.O=S(=O)(O)O (centres undefined) | 103 | 94.3 | 107 (inactive) | 98.4 (inactive) |
| NC(C(=O)O)C(O)C(=O)O (racemic) [DL-threo-beta-hydroxyaspartic acid] | 101 | 110 | 96.7 (inactive) | 95.9 (inactive) |
| NCC1CCC(C(=O)O)CC1 (centres undefined) [Tranexamic acid] | 99.5 | 104 | 87.9 (inactive) | 111 (inactive) |
| O=C(O)CCCC=CCC=CC=CC(O)CC=CCCCCCO (centres undefined) | 101 | 92.6 | 98.3 (inactive) | 101 (inactive) |
| COc1ccc2cc1Oc1ccc(cc1)CC1c3cc(c(OC)cc3CCN1C)Oc1c(OC)c(OC)c(OC)c3c1C(C2)N(C)CC3 (centres undefined) [Hernandezine] | 93.5 | 93 | 106 (inactive) | 110 (inactive) |
| Cl.N=c1c[n+](N2CCOCC2)[n-]o1 [3-Morpholinosydnonimine hydrochloride] | 104 | 108 | 94.1 (inactive) | 88.8 (inactive) |
| Cc1oc(-c2ccccc2)nc1CCC(=O)c1ccc(CC2SC(=O)[N-]C2=O)cc1.[Na+] (centres undefined) | 103 | 106 | 96.4 (inactive) | 102 (inactive) |
| CCCOc1ccc2nc(NC(=O)OC)[nH]c2c1 [Oxibendazole] | 62.8 | 9.31 | 157 (active) | 154 (active) |
| CN(C)C(=O)Nc1cccc(-c2ccc(N(C)C)cc2)c1 [3-(4'-(dimethylamino)-[1,1'-biphenyl]-3-yl)-1,1-dimethylurea] | 101 | 101 | 97.6 (inactive) | 87.2 (inactive) |
| Cc1cc2nc3c(=O)[nH]c(=O)nc-3n(C)c2cc1C=O | 99.8 | 97.8 | 91 (inactive) | 115 (inactive) |
| Cc1c(C)c2c(c(C)c1OC(=O)CCC(=O)O)CCC(C)(CCCC(C)CCCC(C)CCCC(C)C)O2 (centres undefined) [Tocopherol succinate] | 98.1 | 109 | 94.4 (inactive) | 102 (inactive) |
| O=C1CCc2cc(OCCCCc3nnnn3C3CCCCC3)ccc2N1 [Cilostazol] | 101 | 109 | 90.2 (inactive) | 97 (inactive) |
| Nc1ccn(C2CCC(CO)O2)c(=O)n1 (centres undefined) ["2',3' - Dideoxycytidine"] | 107 | 87.5 | 100 (inactive) | 101 (inactive) |
| COc1ccc(C2CC(=O)c3c(O)cc(OC4OC(COC5OC(C)C(O)C(O)C5O)C(O)C(O)C4O)cc3O2)cc1O (centres undefined) [Hesperidine] | 107 | 102 | 93.2 (inactive) | 84.8 (inactive) |
| CC(=O)C1CCC2C3CC=C4CC(OS(=O)(=O)[O-])CCC4(C)C3CCC12C.[Na+] (centres undefined) [Pregnenolone sulfate sodium] | 105 | 110 | 95.8 (inactive) | 97.8 (inactive) |
| CC(C=CC1=C(C)CCCC1(C)C)=CC=CC(C)=CC(=O)O [Retinoic Acid] | 98.1 ± 2.9 | 109 ± 5.1 | 90.8 (inactive) | 121 (inactive) |
| O=C(CCN1CCN(C(=O)OCc2cc(Cl)cc(Cl)c2)CC1)c1ccc2[nH]c(=O)oc2c1 | 70.5 | 104 | 87.1 (inactive) | 168 (active) |
| CC(=O)NCCc1c(Cc2ccccc2)[nH]c2ccccc12 [N-[2-(2-benzyl-1H-indol-3-yl)ethyl]acetamide] | 101 | 92.4 | 104 (inactive) | 98.9 (inactive) |
| CNC(=O)c1cc(Oc2ccc(NC(=O)Nc3ccc(Cl)c(C(F)(F)F)c3)cc2)ccn1 [Sorafenib] | 45.9 | 21.5 | 108 (inactive) | 68.6 (inactive) |

| SMILES | cell number (HCC1569 [1]) | cell number (TDF [2]) | H1.0 immunofluorescence intensity (TDF [3]) | H1.0 immunofluorescence intensity (HCC1569 [4]) |
| --- | --- | --- | --- | --- |
| CN1CCN2c3ccccc3Cc3ccccc3C2C1.Cl (centres undefined) [Mianserin hydrochloride] | 105 | 101 | 95.5 (inactive) | 98.4 (inactive) |
| CCOC(=O)Oc1c(OC)cc(C(=O)OC2CC3CN4CCc5c([nH]c6cc(OC)ccc56)C4CC3C(C(=O)OC)C2OC)cc1OC (centres undefined) [Syrosingopine] | 94.7 | 104 | 96.8 (inactive) | 105 (inactive) |
| CCCCCC(O)C=CC=CCCCCCCCC(=O)O (centres undefined) | 96 | 97.2 | 96.4 (inactive) | 101 (inactive) |
| CC(C)C(CO)Nc1nc(Nc2cc(N)cc(Cl)c2)c2ncn(C(C)C)c2n1 (centres undefined) | 60.6 | 45.9 | 111 (inactive) | 177 (active) |
| COc1ccc(-c2cc(=S)ss2)cc1 [Anethole trithione] | 93.6 | 104 | 98.2 (inactive) | 103 (inactive) |
| CC(C)n1cnc2c(NCc3ccccc3)nc(NCCCO)nc21 [Bohemine] | 91.4 | 87.5 | 100 (inactive) | 106 (inactive) |
| Cc1ccccc1C(=O)c1ccc(Nc2ccc(Br)cc2N)cc1Cl | 97.3 | 107 | 93 (inactive) | 117 (inactive) |
| CCOc1nc2cccc(C(=O)O)c2n1Cc1ccc(-c2ccccc2-c2nn[nH]n2)cc1 [Candesartan] | 104 | 97.2 | 99.8 (inactive) | 99.7 (inactive) |
| CCOC(=O)c1c(C)[nH]c(C=C2C(=O)Nc3ccccc32)c1C [VEGF Receptor 2 Kinase Inhibitor I] | 100 | 97.1 | 94.2 (inactive) | 103 (inactive) |
| CC(=O)c1ccc(NC2=C(Cl)C(=O)c3ccccc3C2=O)cc1 [2-(4-acetylanilino)-3-chloronaphthoquinone] | 17.7 | 8.89 | 150 (active) | 178 (active) |
| Cc1ccc(F)c(NC(=O)Nc2ccc(-c3cccc4[nH]nc(N)c34)cc2)c1 | 92.4 | 90.1 | 101 (inactive) | 101 (inactive) |
| CC(O)CCCC(O)C=CC1C(O)CC(=O)C1CC=CCCCC(=O)O [19(R)-Hydroxy-prostaglandin E2] | 98.1 | 92.7 | 95.7 (inactive) | 92.1 (inactive) |
| CC(=O)O/N=C1\C(=O)N(Cc2cc(Cl)ccc2Cl)c2ccc(Cl)cc21 | 99.5 | 107 | 97.2 (inactive) | 99.5 (inactive) |
| O=C(O)CCC(C(=O)O)N1C(=O)c2ccccc2C1=O [L-Glutamic acid, N-phthaloyl-] | 101 | 110 | 91.4 (inactive) | 105 (inactive) |
| Cl.Oc1ccc(Nc2nc(-c3ccc(Cl)cc3)cs2)cc1 [Sphingosine Kinase Inhibitor] | 69.3 | 75.1 | 110 (inactive) | 193 (active) |
| COc1cc(C(O)C(=O)O)ccc1O (racemic) | 105 | 109 | 89.5 (inactive) | 91.2 (inactive) |
| CN(C)c1ccccc1CN1CCCN(Cc2ccccc2N(C)C)C1c1ccncc1 | 83.9 | 65.2 | 109 (inactive) | 137 (inactive) |
| Nc1ncnc2c1C(=O)N(c1ccc(C3CCC(CC(=O)O)CC3)cc1)CCO2 (centres undefined) | 103 | 95.7 | 99.8 (inactive) | 98.5 (inactive) |
| CN1CC(O)C(O)C(O)C1CO (centres undefined) [N-Methyl-1-deoxynojirimycin] | 53 | 57 | 109 (inactive) | 185 (active) |
| CC12CCC(=O)C=C1CCC1C2C(O)CC2(C)C1CCC2(O)C(=O)CO (centres undefined) [Hydrocortisone] | 98.68 ± 0.34 | 102 ± 9.9 | 86.3 (inactive) | 105 (inactive) |
| CC(=O)C(C)=O [2,3-Butanedione] | 103 | 103 | 85.8 (inactive) | 92.3 (inactive) |
| C=C1C(=O)C23C(O)C1CCC2C12COC3(O)C(O)C1C(C)(C)CCC2O (centres undefined) [Rubescensin A] | 90.8 | 99 | 96.2 (inactive) | 100 (inactive) |
| OCc1c[nH]c2ccccc12 [Indole-3-carbinol] | 97.5 | 109 | 102 (inactive) | 110 (inactive) |
| COCc1nc2c([nH]1)c(=O)n(C)c(=O)n2CC(C)C [8-Methoxymethyl-3-isobutyl-1-methylxanthine] | 104 | 110 | 92.4 (inactive) | 93.2 (inactive) |
| Cc1nc2n(c(=O)c1CCN1CCC(c3noc4cc(F)ccc34)CC1)CCCC2 [Risperidone] | 100 ± 3 | 99.6 ± 4 | 93.1 (inactive) | 107 (inactive) |
